Experimental data taken from PubChem BioAssay AID1159580 (chemical genetic matrix, 2015).
Hit rate of the full screen: of about 5,500 compounds, about 2,000 (36%) were called active. Another 18% or so got no clear call; they are omitted. Cut-off read from the data, not from the text of the source: active = normalized growth mostly below about 0.91 (no sharp cut-off); inconclusive = no clear call, values can overlap the other calls; inactive = mostly above about 0.92. The list shows a part of the results.

Assay: chemical genetic growth profiling, strain panel (AID 1159580);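 note: tested at 20 µM; growth read once vehicle control cultures reached saturation at 30 °C; 1 = growth at the plate median or of vehicle wells; lower values mean less growth of the strain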
Conditions: growth OD

Measured: normalized growth

COc1c2ccoc2nc2c(OC)c(OCC(O)C(C)(C)O)ccc12 (configuration not stated)
inactive: S. cerevisiae deletion strains, locus YJR075W, strain HOC1, stronger effect = lower value 1.07 | S. cerevisiae deletion strains, locus YKL009W, strain mrt4, stronger effect = lower value 0.944 | S. cerevisiae deletion strains, locus YKL068W, stronger effect = lower value 0.978 | S. cerevisiae deletion strains, locus YKL085W, strain MDH1 (second series), stronger effect = lower value 1 | S. cerevisiae deletion strains, locus YKL085W, strain MDH1, stronger effect = lower value 1 | S. cerevisiae deletion strains, locus YKL160W, strain elf1, stronger effect = lower value 1.03 | S. cerevisiae deletion strains, locus YKL190W, strain CNB1, stronger effect = lower value 0.979 | S. cerevisiae deletion strains, locus YKR001C, strain vps1, stronger effect = lower value 0.985 | S. cerevisiae deletion strains, locus YKR026C, strain gcn3, stronger effect = lower value 1.02 | S. cerevisiae deletion strains, locus YKR091W, strain srl3, stronger effect = lower value 1.01 | S. cerevisiae deletion strains, locus YLL001W, strain dnm1, stronger effect = lower value 1.03 | S. cerevisiae deletion strains, locus YLL026W, stronger effect = lower value 1.01 | S. cerevisiae deletion strains, locus YLL041C, strain sdh2, stronger effect = lower value 1.02 | S. cerevisiae deletion strains, locus YLR027C, strain aat2, stronger effect = lower value 1.03 | S. cerevisiae deletion strains, locus YLR039C, strain RIC1, stronger effect = lower value 0.974 | S. cerevisiae deletion strains, locus YLR058C, strain SHM2, stronger effect = lower value 0.991 | S. cerevisiae deletion strains, locus YLR102C, strain apc9, stronger effect = lower value 0.99 | S. cerevisiae deletion strains, locus YLR113W, strain HOG1, stronger effect = lower value 1.03 | S. cerevisiae deletion strains, locus YLR221C, strain rsa3, stronger effect = lower value 1.03 | S. cerevisiae deletion strains, locus YLR258W, strain gsy2, stronger effect = lower value 1.02 | S. cerevisiae deletion strains, locus YLR262C, strain YPT6 (second series), stronger effect = lower value 1.04 | S. cerevisiae deletion strains, locus YLR262C, strain YPT6, stronger effect = lower value 0.938 | S. cerevisiae deletion strains, locus YLR268W, strain sec22, stronger effect = lower value 1.02 | S. cerevisiae deletion strains, locus YLR320W, strain mms22, stronger effect = lower value 1.03 | S. cerevisiae deletion strains, locus YLR330W, strain CHS5, stronger effect = lower value 0.992 | S. cerevisiae deletion strains, locus YLR342W, strain FKS1 (second series), stronger effect = lower value 0.992 | S. cerevisiae deletion strains, locus YLR342W, strain FKS1, stronger effect = lower value 1.02 | S. cerevisiae deletion strains, locus YLR357W, strain rsc2, stronger effect = lower value 1.06 | S. cerevisiae deletion strains, locus YLR370C, strain arc18, stronger effect = lower value 1.01 | S. cerevisiae deletion strains, locus YLR371W, strain rom2, stronger effect = lower value 0.976 | S. cerevisiae deletion strains, locus YLR384C, strain iki3, stronger effect = lower value 1 | S. cerevisiae deletion strains, locus YLR418C, strain cdc73, stronger effect = lower value 1.04 | S. cerevisiae deletion strains, locus YML016C, strain PPZ1, stronger effect = lower value 0.99 | S. cerevisiae deletion strains, locus YML032C, strain rad52, stronger effect = lower value 0.974 | S. cerevisiae deletion strains, locus YML120C, strain ndi1, stronger effect = lower value 1.02 | S. cerevisiae deletion strains, locus YML124C, strain tub3, stronger effect = lower value 0.99 | S. cerevisiae deletion strains, locus YMR058W, strain fet3, stronger effect = lower value 1.03 | S. cerevisiae deletion strains, locus YMR078C, strain ctf18, stronger effect = lower value 0.97 | S. cerevisiae deletion strains, locus YMR125W, strain sto1, stronger effect = lower value 1.04 | S. cerevisiae deletion strains, locus YMR129W, stronger effect = lower value 1.01 | S. cerevisiae deletion strains, locus YMR205C, strain PFK2, stronger effect = lower value 1.04 | S. cerevisiae deletion strains, locus YMR223W, strain ubp8, stronger effect = lower value 0.961 | S. cerevisiae deletion strains, locus YMR231W, strain pep5, stronger effect = lower value 1 | S. cerevisiae deletion strains, locus YMR263W, strain SAP30, stronger effect = lower value 1.01 | S. cerevisiae deletion strains, locus YMR307W, strain GAS1, stronger effect = lower value 0.941 | S. cerevisiae deletion strains, locus YNL067W, strain RPL9B, stronger effect = lower value 1.03 | S. cerevisiae deletion strains, locus YNL071W, strain lat1, stronger effect = lower value 1.02 | S. cerevisiae deletion strains, locus YNL128W, strain TEP1, stronger effect = lower value 1.01 | S. cerevisiae deletion strains, locus YNL153C, strain GIM3, stronger effect = lower value 1.02 | S. cerevisiae deletion strains, locus YNL183C, strain NPR1, stronger effect = lower value 0.985 | S. cerevisiae deletion strains, locus YNL209W, strain ssb2, stronger effect = lower value 1.02 | S. cerevisiae deletion strains, locus YNL233W, strain BNI4, stronger effect = lower value 1.02 | S. cerevisiae deletion strains, locus YNL248C, strain rpa49, stronger effect = lower value 1.02 | S. cerevisiae deletion strains, locus YNL250W, strain rad50, stronger effect = lower value 0.989 | S. cerevisiae deletion strains, locus YNL271C, strain bni1, stronger effect = lower value 0.989 | S. cerevisiae deletion strains, locus YNL298W, strain CLA4, stronger effect = lower value 0.975 | S. cerevisiae deletion strains, locus YNL307C, strain MCK1, stronger effect = lower value 0.976 | S. cerevisiae deletion strains, locus YNL322C, strain KRE1 (second series), stronger effect = lower value 1.03 | S. cerevisiae deletion strains, locus YNL322C, strain KRE1, stronger effect = lower value 0.995 | S. cerevisiae deletion strains, locus YNR049C, strain mso1, stronger effect = lower value 1.02 | S. cerevisiae deletion strains, locus YNR052C, strain pop2, stronger effect = lower value 0.962 | S. cerevisiae deletion strains, locus YOL006C, strain TOP1, stronger effect = lower value 1.01 | S. cerevisiae deletion strains, locus YOL012C, strain htz1 1.86 | S. cerevisiae deletion strains, locus YOL147C, strain pex11, stronger effect = lower value 0.996 | S. cerevisiae deletion strains, locus YOR001W, strain rrp6, stronger effect = lower value 1.02 | S. cerevisiae deletion strains, locus YOR061W, strain CKA2, stronger effect = lower value 0.997 | S. cerevisiae deletion strains, locus YOR069W, strain VPS5, stronger effect = lower value 0.99 | S. cerevisiae deletion strains, locus YOR070C, strain gyp1, stronger effect = lower value 1 | S. cerevisiae deletion strains, locus YOR080W, strain dia2, stronger effect = lower value 0.999 | S. cerevisiae deletion strains, locus YOR083W, strain WHI5, stronger effect = lower value 1.03 | S. cerevisiae deletion strains, locus YOR106W, strain vam3, stronger effect = lower value 1.04 | S. cerevisiae deletion strains, locus YOR136W, strain idh2, stronger effect = lower value 0.982 | S. cerevisiae deletion strains, locus YOR144C, strain elg1, stronger effect = lower value 0.978 | S. cerevisiae deletion strains, locus YOR184W, strain ser1, stronger effect = lower value 0.946 | S. cerevisiae deletion strains, locus YOR231W, strain MKK1, stronger effect = lower value 1.01 | S. cerevisiae deletion strains, locus YOR265W, strain rbl2, stronger effect = lower value 1 | S. cerevisiae deletion strains, locus YOR270C, strain vph1, stronger effect = lower value 1.07 | S. cerevisiae deletion strains, locus YOR290C, strain snf2, stronger effect = lower value 1.02 | S. cerevisiae deletion strains, locus YOR316C, strain cot1, stronger effect = lower value 0.99 | S. cerevisiae deletion strains, locus YPL051W, strain arl3, stronger effect = lower value 1.05 | S. cerevisiae deletion strains, locus YPL055C, strain LGE1, stronger effect = lower value 1.03 | S. cerevisiae deletion strains, locus YPL078C, strain atp4, stronger effect = lower value 1.03 | S. cerevisiae deletion strains, locus YPL106C, strain sse1, stronger effect = lower value 1.02 | S. cerevisiae deletion strains, locus YPL240C, strain hsp82, stronger effect = lower value 1 | S. cerevisiae deletion strains, locus YPL241C, strain CIN2, stronger effect = lower value 0.992 | S. cerevisiae deletion strains, locus YPL256C, strain CLN2, stronger effect = lower value 1.03 | S. cerevisiae deletion strains, locus YPR119W, strain clb2, stronger effect = lower value 0.998 | S. cerevisiae deletion strains, locus YPR141C, strain kar3, stronger effect = lower value 0.995 | S. cerevisiae deletion strains, locus YPR163C, strain tif3, stronger effect = lower value 0.98 | S. cerevisiae deletion strains, locus YPR167C, strain met16, stronger effect = lower value 0.992 | S. cerevisiae deletion strains, strain wtn01, stronger effect = lower value 1.02 | S. cerevisiae strains, strain wild type, stronger effect = lower value 0.996
